This is one part of the list. Records with an inconclusive call do not appear. The source made the active and inactive calls. Calls follow the shape of the dose curve; as a rule, active = well fitted curve in the direction sought with a large enough effect; inconclusive = small, poorly fitted or top-dose-only effect, or effect the other way, or another doubt; inactive = no such curve, though single readings can be large or run the other way.
Experiment: Confirmation Concentration-Response Assay for Agonists of the Thyroid Stimulating Hormone Receptor: Activators of Intracellular cAMP Concentrations in Parental HEK 293
Description: NIH Chemical Genomics Center [NCGC] NIH Molecular Libraries Screening Centers Network [MLSCN] MLSCN Grant: 1 X01 MH080680-01 PI Name: Dr. Marvin Gershengorn NCGC Assay Overview: This cell based assay utilized a cyclic nucleotide gated ion channel (CNG) as a biosensor for cAMP induction. HEK 293 cells stably expressing the modified CNG were purchased from BD biosciences (http://www.atto.com/products/actone/features_benefits.shtml) . Stimulation of cAMP production causes the CNG to open and subsequent membrane depolarization to occur. A fluorescent membrane potential dye (BD biosciences) was utilized to detect cAMP stimulation in cells. The cells were maintained in DMEM medium (Invitrogen) containing 10 % FBS (Hyclone), 100 units/ml Penicillin, 100 ug/ml Streptomycin (Invitrogen), and 250 ug/ml Geneticin (Invitrogen) and 1 ug/ml Puromycin (Invitrogen) at 37C in 5% CO2. […]
NCGC Assay Protocol Summary: High Throughput Screening. […] 23 nl/well compound or control was then added to the assay plates, which were incubated for additional 30 min before reading a Envision fluorescence plate reader (Perkin Elmer) in bottom-read mode for fluorescence intensity (emission at 590 nm). Keywords: cAMP, CNG Ion Channel, quantitative high throughput screening, qHTS, HTS, probe identification, CNG, cAMP, cyclic nucleotide gated ion channel PubChem

C=CCN1C(=O)C2(C(C(=O)OCC)=C(N)Oc3c2c(=O)oc2ccccc32)c2ccccc21 (configuration not stated)
outcome: inactive

CCOC(=O)C1=C(C)OC(N)=C(C(=O)OC)C12C(=O)Nc1ccc(Br)cc12 (configuration not stated)
outcome: inactive

Reference: PubChem BioAssay AID953 (National Center for Advancing Translational Sciences (NCATS), 2007)
